The values that follow come from PubChem BioAssay (NCATS).

Experiment [1] addresses Lysosomal acid glucosylceramidase (Homo sapiens) (UniProt P04062). In words: Glucocerebrosidase-p2 (AID 348; in the data active = potency below about 10 µM; also: potency is read from the fitted curve at half-maximal effect). The conditions noted are these: purified GBA, blue fluorogenic substrate, 40 min. The essentials:
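Normal human glucocerebrosidase (0.2 nM) with blue fluorogenic substrate (80 uM final) in citrate/phosphate pH 5.9 with 10mM sodium taurocholate, 0.01% tween-20; 40 min RT, NaOH/glycine stop; fluorescence Ex 365/Em 440; AC50 from a titration from 0.6 nM upwards.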

Experiment [2] can be described thus: AP1 Signaling Pathway (AID 357; active = well fitted curve in either direction with a large enough effect, not every such curve was filed as active;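 also: ME-180 reporter cells stimulated with EGF at its EC50 level; % is scaled to controls: 0 for no effect and ±100 for the full control effect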). The settings on record: ME-180 (cervical carcinoma) AP-1-bla reporter, EGF-induced, beta-lactamase ratio, 5 h; at 7.69 µM (top of the series) unless noted. The essentials:
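A ratiometric CCF4 readout (405 nm excitation; 460 and 530 nm emission) quantified AP-1-driven beta-lactamase in ME-180 cells after 5 h with compound and EC50 EGF; AC50 values were derived for activators and inhibitors.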

In experiment [3] the target is Cytochrome P450 1A2 (Homo sapiens) (UniProt P05177). Briefly: p450-cyp1a2 (AID 410; calls by dose curve; also: potency is read from the fitted curve at half-maximal effect). A digest of the protocol:
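Read-out is luminescence from luciferin produced by CYP1A2 demethylation of Luciferin-ME (100uM, at Km). Detection reagent stopped the 60 min NADPH-dependent reaction; signals were normalized to 57 uM furafylline.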

The nature of experiment [4]: NFAT Signaling Pathway (AID 444; active = well fitted curve in either direction with a large enough effect, not every such curve was filed as active;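 also: carbachol stimulus at about its EC50 of 1 µM final; % is scaled to controls: 0 for no effect and ±100 for the full control effect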). The settings on record: Jurkat NFAT-bla M1, carbachol, beta-lactamase ratio, 5 h; at 7.69 µM (top of the series) unless noted. A digest of the protocol: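 Jurkat cells carrying an NFAT-driven β-lactamase reporter and co-transfected muscarinic M1 receptor were treated with compound plus carbachol (1 uM final, an EC50 level) for 5 h at 37 °C. CCF4 loading followed for 1 h at RT; 460/530 nm ratio gave %activity.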

Experiment [5] in a line: Stat Signaling Pathway (AID 446; active = well fitted curve in either direction with a large enough effect, not every such curve was filed as active;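 also: ME-180 cervical cancer cells given 40 pM IL-6 alongside compound; SIE-controlled beta-lactamase reporter measured as 460/530 nm FRET emission ratio; % is scaled to controls: 0 for no effect and ±100 for the full control effect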). A digest of the protocol:
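Normalization used AC90 stimulation (300 pM IL-6) and AC90 inhibition (125 nM pan-JAK inhibitor at 40 pM IL-6). The underlying signal is SIE-driven beta-lactamase in ME-180 cells after 5 h IL-6 exposure with compound.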

Experiment [6] has as its target Glucocorticoid receptor (Homo sapiens) (UniProt P04150). In words: GR-GFP Redistribution (AID 450;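 active = compounds whose dose series gives a full or clear partial fitted curve of increased nuclear translocation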; also: potency is read from the fitted curve at half-maximal effect). The conditions noted are these: U2OS GR-GFP nuclear translocation, laser cytometry, 2 h.
The target is the same in experiment [7]. In words: GR-EFC Redistribution (AID 451; calls by dose curve; also: potency is read from the fitted curve at half-maximal effect). The conditions noted are these: CHO-K1 GR-EFC translocation, beta-gal luminescence, 2 h. The essentials:
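CHO-K1 cells stably expressing nuclear-localized β-gal enzyme acceptor and GR fused C-terminally to the enzyme donor fragment; ligand-driven nuclear translocation restores β-gal by complementation. Compounds titrated up to 46 uM final, 2 h at 37 °C; luminescence read.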

The target of experiment [8] is Mitogen-activated protein kinase 10 (Mus musculus) (UniProt Q61831). In words: JNK3 AlphaScreen Assay (AID 530; active = well fitted curve in either direction with a large enough effect, not every such curve was filed as active;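 also: kinase came from lysate of stimulated human HepG2 cells; signal reports phosphorylation of biotinylated GST-cJun 1-79 at Ser73 with 10 µM ATP; % is scaled to controls: 0 for no effect and ±100 for the full control effect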). The essentials: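 Biotinylated GST-cJun(1-79) served as substrate for JNK3 in HepG2 lysates stimulated with IL-1beta and TNF-alpha. ATP was 10 uM final, pH 7.6. Ser73 phosphorylation was quantified by AlphaScreen (680 nm excitation).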
A general note: Bead proximity is the source of the signal in Alpha formats.

Experiment [9] addresses 3',5'-cyclic-AMP phosphodiesterase 4B (Homo sapiens) (UniProt Q07343). Briefly: qHTS Assay for Inhibitors of PDE-IV (AID 607; active = well fitted activation curve with a large enough effect in the main read-out, with a control signal flat, not every such curve was filed as active; also: % of control where 0% means no effect). The essentials: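 HEK293 ACTOne cells with CNG channel (1000/well), endogenous PDE4; membrane potential dye, compounds up to 22.9 uM final. Fluorescence Ex 535/Em 590; RO 20-1724 (100 uM final) as reference.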
(In general: In qHTS, concentration-response curves come from the screen itself.)

The target in experiment [10] is Cytochrome P450 3A4 (Homo sapiens) (UniProt P08684). Briefly: qHTS Assay for Inhibitors and Substrates of Cytochrome P450 3A4 (AID 884). Also: potency is read from the fitted curve at half-maximal effect; nearly all actives have a fitted effect of over 50% in size. The essentials: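 Luminescent readout of luciferin produced by CYP3A4 (20 nM) dealkylation of Luciferin-PPXE, 25 uM (its KM). NADPH-driven reaction ran 60 min at RT after 10 min compound preincubation; data scaled to 57 uM ketoconazole as 100% inhibition.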
Chain of Cytochrome P450 3A4 (Homo sapiens) (P08684 whole entry, looked up): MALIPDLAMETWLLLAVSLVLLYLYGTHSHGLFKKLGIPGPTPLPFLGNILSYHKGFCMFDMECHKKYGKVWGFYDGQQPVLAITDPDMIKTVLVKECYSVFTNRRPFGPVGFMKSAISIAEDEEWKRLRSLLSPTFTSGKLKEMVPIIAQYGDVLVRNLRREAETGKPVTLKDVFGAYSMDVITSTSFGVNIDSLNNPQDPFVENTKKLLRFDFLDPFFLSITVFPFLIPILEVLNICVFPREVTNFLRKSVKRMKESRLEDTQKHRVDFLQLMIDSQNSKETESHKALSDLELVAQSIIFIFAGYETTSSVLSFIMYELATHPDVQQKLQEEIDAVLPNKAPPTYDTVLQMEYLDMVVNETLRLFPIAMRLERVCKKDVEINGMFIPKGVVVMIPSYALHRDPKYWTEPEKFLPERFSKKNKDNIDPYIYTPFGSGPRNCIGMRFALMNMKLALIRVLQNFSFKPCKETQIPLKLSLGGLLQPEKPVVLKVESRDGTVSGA

Experiment [11] shares this target. In words: qHTS Assay for Activators of Cytochrome P450 3A4 (AID 885). Also: nearly all actives have a fitted effect of over 65% in size. The essentials:
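Human CYP3A4 dealkylates Luciferin-PPXE to luciferin, which luciferase detection converts to light. Substrate was at its KM (25uM), buffer 200mM KPO4, reaction 60 min at RT.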

In experiment [12] the target is Dual specificity protein kinase CLK4 (Homo sapiens) (UniProt Q9HAZ1). Briefly: qHTS Assay for Inhibitors of CDC-like Kinase 4 (Kinase-Glo Assay) (AID 1770). Also: % is scaled to controls: 0 for no effect and ±100 for the full control effect; nearly all actives have a fitted effect of over 65% in size. The essentials:
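Recombinant human Clk4 (25 nM) phosphorylated RS repeat peptide (100 uM) with 1 uM ATP in Tris pH 7.5/MgCl2/EGTA/DTT/Triton buffer for 4.5 h at room temperature. Residual ATP was quantified by Kinase-Glo luciferase luminescence.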

The target is the same in experiment [13]. Briefly: qHTS Assay for Inhibitors of CDC-like Kinase 4 (ADP-Glo Assay) (AID 1771). Also: % is scaled to controls: 0 for no effect and ±100 for the full control effect; nearly all actives have a fitted effect of over 70% in size. A digest of the protocol: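 In this ADP-Glo format, 1 uM ATP and 100 uM RS peptide served as substrates for 25 nM Clk4 in Mg2+/EGTA/DTT/Triton buffer; reactions ran 1 hr at room temperature before luminescent ADP quantification.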
Experiment [14] has the same target. Briefly: qHTS Assay for Inhibitors of CDC-like Kinase 4 (ADP-FP Assay) (AID 1795). Also: % is scaled to controls: 0 for no effect and ±100 for the full control effect; nearly all actives have a fitted effect of over 60% in size. A digest of the protocol: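 Recombinant human Clk4 (6.25 nM) phosphorylated RS repeat peptide (100 uM) with 1 uM ATP in Tris pH 7.5/MgCl2/EGTA/DTT/Triton buffer for one hour. ADP was quantified by Transcreener competitive fluorescence polarization against an ADP calibration curve.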

Experiment [15] deals with Ubiquitin carboxyl-terminal hydrolase 1 (Homo sapiens) (UniProt O94782). In words: Inhibitors of USP1/UAF1: Pilot qHTS (AID 504865).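 Also: rhodamine fluorescence freed from ubiquitin-rhodamine substrate followed over time; top concentration of the series differs between compounds; % is scaled to controls: 0 for no effect and ±100 for the full control effect; nearly all actives have a fitted effect of over 35% in size.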 The essentials:
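USP1/UAF1 complex (1nM) preincubated with compound 15 min at room temperature, then Ub-Rho substrate (150nM final) added. Fluorescence read kinetically at 480/540 nm, 6 reads every 60 seconds. Buffer: 50mM HEPES pH 7.8, 0.5mM EDTA, 0.1 mg/ml BSA, 1mM TCEP, 0.01% Tween-20.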

A number with no mark means an inactive call. Inconclusive results are not listed. Active and inactive are the calls of the source. Unless noted, calls follow the shape of the dose curve; as a rule, active = well fitted curve in the direction sought with a large enough effect; inconclusive = small, poorly fitted or top-dose-only effect, or another doubt; inactive = no such curve, though single readings can be large; an effect the other way counts as inactive or inconclusive.

Chain of Dual specificity protein kinase CLK4 (Homo sapiens) (Q9HAZ1 whole entry, looked up): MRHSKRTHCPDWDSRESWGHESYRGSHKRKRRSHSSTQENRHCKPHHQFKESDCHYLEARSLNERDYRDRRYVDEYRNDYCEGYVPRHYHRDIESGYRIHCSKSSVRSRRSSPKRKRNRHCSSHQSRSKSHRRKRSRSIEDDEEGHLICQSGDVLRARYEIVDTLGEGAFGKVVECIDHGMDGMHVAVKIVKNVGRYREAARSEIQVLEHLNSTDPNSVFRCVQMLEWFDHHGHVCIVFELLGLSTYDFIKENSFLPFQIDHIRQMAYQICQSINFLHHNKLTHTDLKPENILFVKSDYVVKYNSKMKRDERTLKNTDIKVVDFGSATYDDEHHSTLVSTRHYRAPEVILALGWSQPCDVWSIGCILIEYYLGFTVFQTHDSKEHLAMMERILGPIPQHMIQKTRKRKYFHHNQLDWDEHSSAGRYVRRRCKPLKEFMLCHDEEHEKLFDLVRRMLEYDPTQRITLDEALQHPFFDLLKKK
Chain of Glucocorticoid receptor (Homo sapiens) (P04150 whole entry, looked up): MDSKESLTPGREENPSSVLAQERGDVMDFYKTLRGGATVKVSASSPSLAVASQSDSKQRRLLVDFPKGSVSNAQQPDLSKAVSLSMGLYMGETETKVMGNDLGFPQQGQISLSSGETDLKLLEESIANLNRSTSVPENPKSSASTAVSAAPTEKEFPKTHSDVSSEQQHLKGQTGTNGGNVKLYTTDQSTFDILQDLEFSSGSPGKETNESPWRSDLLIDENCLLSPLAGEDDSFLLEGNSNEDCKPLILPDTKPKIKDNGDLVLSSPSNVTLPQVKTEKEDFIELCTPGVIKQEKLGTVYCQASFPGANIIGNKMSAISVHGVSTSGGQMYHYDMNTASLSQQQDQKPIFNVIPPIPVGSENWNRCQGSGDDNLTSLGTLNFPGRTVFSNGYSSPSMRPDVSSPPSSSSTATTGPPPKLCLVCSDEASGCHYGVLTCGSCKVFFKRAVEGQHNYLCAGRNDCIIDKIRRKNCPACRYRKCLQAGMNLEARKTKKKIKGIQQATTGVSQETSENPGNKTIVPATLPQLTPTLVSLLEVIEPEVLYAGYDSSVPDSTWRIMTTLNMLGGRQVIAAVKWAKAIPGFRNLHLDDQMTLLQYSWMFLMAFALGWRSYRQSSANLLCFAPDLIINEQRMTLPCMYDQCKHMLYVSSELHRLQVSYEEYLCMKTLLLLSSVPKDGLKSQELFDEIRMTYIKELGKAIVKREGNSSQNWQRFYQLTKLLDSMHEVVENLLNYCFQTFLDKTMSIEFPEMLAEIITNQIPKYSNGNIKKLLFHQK
Chain of Ubiquitin carboxyl-terminal hydrolase 1 (Homo sapiens) (O94782 whole entry, looked up): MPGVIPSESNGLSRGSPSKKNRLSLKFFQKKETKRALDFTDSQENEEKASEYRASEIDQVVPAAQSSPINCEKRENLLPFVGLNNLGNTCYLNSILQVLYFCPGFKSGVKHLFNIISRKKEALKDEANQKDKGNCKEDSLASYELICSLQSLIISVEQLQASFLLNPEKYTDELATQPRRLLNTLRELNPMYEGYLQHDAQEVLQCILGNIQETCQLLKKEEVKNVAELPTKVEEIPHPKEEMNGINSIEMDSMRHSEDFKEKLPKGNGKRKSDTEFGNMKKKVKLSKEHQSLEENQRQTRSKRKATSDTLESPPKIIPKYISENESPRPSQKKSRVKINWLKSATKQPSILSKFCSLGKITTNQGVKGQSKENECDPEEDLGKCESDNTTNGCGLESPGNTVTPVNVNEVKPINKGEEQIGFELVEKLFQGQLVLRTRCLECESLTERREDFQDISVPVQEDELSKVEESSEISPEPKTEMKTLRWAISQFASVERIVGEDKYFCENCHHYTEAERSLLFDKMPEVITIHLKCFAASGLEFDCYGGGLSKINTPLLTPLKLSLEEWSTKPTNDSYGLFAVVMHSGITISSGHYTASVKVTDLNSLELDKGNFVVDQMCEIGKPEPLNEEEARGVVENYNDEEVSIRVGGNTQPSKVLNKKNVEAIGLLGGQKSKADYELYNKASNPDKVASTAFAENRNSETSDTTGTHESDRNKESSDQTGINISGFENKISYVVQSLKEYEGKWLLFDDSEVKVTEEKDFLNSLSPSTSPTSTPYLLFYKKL
Chain of Lysosomal acid glucosylceramidase (Homo sapiens) (P04062 whole entry, looked up): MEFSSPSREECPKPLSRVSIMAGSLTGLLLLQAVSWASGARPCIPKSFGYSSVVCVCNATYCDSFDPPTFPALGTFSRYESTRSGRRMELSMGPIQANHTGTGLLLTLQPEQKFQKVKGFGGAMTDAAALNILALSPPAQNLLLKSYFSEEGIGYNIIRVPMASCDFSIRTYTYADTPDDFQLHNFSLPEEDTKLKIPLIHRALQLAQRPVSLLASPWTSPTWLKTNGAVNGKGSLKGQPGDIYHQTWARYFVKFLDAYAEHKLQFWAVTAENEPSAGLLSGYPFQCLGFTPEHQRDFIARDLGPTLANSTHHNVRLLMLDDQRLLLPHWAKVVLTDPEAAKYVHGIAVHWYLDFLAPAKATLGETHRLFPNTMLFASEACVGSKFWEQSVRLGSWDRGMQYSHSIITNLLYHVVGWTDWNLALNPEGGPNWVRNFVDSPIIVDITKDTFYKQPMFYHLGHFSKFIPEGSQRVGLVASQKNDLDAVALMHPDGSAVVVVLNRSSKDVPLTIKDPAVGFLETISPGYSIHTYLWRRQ
Chain of Cytochrome P450 1A2 (Homo sapiens) (P05177 whole entry, looked up): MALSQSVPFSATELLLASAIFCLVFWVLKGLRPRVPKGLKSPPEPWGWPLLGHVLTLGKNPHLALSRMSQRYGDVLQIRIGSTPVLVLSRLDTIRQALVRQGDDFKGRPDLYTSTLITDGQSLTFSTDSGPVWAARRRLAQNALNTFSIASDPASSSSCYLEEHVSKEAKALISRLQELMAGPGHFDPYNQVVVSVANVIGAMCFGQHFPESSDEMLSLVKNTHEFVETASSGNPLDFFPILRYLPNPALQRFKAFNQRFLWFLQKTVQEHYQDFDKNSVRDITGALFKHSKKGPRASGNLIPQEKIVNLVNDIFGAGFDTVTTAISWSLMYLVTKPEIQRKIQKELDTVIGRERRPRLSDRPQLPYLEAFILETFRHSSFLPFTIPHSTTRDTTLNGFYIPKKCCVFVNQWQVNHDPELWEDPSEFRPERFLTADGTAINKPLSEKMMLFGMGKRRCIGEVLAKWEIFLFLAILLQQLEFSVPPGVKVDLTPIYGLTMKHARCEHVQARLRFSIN
Chain of 3',5'-cyclic-AMP phosphodiesterase 4B (Homo sapiens) (Q07343 whole entry, looked up): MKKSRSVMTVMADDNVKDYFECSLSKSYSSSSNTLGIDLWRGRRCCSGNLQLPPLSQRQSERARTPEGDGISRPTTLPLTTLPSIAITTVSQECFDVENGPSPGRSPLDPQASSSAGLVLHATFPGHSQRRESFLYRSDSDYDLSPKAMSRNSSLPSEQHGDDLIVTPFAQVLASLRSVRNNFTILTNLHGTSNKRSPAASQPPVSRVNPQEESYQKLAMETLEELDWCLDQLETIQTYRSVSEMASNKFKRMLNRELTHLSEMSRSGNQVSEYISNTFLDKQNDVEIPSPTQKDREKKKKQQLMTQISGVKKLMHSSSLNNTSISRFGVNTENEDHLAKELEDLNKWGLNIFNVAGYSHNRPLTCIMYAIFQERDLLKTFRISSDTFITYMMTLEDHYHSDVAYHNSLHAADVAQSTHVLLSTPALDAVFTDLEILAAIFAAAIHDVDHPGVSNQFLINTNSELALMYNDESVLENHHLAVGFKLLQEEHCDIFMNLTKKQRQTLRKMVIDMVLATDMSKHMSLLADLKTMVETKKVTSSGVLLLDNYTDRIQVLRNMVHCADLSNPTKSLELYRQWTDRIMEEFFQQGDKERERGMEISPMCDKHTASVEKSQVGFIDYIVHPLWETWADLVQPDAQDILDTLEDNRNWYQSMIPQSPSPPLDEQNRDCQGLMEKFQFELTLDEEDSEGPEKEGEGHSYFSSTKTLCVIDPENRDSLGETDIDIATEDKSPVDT

Consider `COCCn1c(=O)c(CCc2ccccc2)nc2cncnc21`, for which the Potency in [1] is greater than 11.4 µM; in experiment [3], 10 µM (active); in experiment [6], greater than 9.22 µM; in experiment [7], greater than 46 µM; in [10] it was 7.94 µM (active). Besides, the results for the activity change, negative = inhibition in experiment [2] and in experiment [4] were -15.8% and 9.83%, respectively. For the same molecule, the molecule was called inactive in experiment [5] and in [11]. The Potency entry in [8], in [9], in [12], in [13], in experiment [14] and in [15] was “inactive” each time.
